From PubChem BioAssay AID504727 (Broad Institute, 2011)
Active and inactive are the calls of the source.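 How the source made its calls: active means fitted half-maximal concentration AC50 at or below ten times the highest valid tested dose, with signal falling as DNA is displaced (actives reach about 34 µM in these data); inconclusive means flat fit at moderate signal loss, or poor fit quality; inactive means the rest, including signal rising instead of falling.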

test: DNA intercalators displacing acridine orange, dose response, artefact control for KSHV LANA DNA-binding inhibitor project, biochemical, fluorescence polarization, cherry-picked samples, set 2 (AID 504727); conditions: AC50: Acridine orange-DNA displacement; series mostly up to 35 µM; activity change, negative = DNA displacement: at the top concentration;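 on activity change, negative = DNA displacement: 0% = median of neutral control wells and -100% = mitoxantrone positive control wells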

Row | SMILES | activity change, negative = DNA displacement | AC50
1 | CC(Sc1nc(-c2ccco2)nc2c1c(=O)n(C)c(=O)n2C)C(=O)O (centres undefined) | -10.9% (inactive) | –
2 | Nc1nc(-c2ccc(C(=O)O)cc2)cs1 | 2.05% (inactive) | –
3 | CSc1ccc(/C=N/Nc2cccc(C(=O)O)c2)cc1 | 4.22% (inactive) | –
4 | CC(Sc1ncccn1)C(=O)NNC(=O)c1cccc(Cl)c1 (centres undefined) | 1.6% (inactive) | –
5 | Cc1ccc(S(=O)(=O)/N=C/c2ccc(N(C)C)cc2)cc1 | 1.03% (inactive) | –
6 | NNC(=S)Nc1ccc(S(=O)(=O)N2CCOCC2)cc1 | 7.25% (inactive) | –
7 | CCN(c1ccc(C)cc1C)S(=O)(=O)c1nnc(NC(=O)c2ccco2)s1 | 7.43% (inactive) | –
8 | Cc1ccccc1C1=C/C(=C(\SS/C(C(=O)c2ccc(OCC(=O)O)c(Cl)c2Cl)=C2\C=C(c3ccccc3C)SS2)C(=O)c2ccc(OCC(=O)O)c(Cl)c2Cl)SS1 | 7.96% (inactive) | –
9 | COc1ccc(N(C(=O)c2ccc(Cl)cc2)C2=CC3CCC(C2)N3C)cc1 (centres undefined) | 4.22% (inactive) | –
10 | O=C(O)c1ccccc1NS(=O)(=O)c1ccc(N/N=C/c2ccc(O)c(O)c2)c([N+](=O)[O-])c1 | 2.24% (inactive) | –
11 | COc1cc(OC)cc(-c2c(-c3ccsc3)c3cc(Br)ccc3n2C)c1 | 2.88% (inactive) | –
12 | O=C(CSc1nc2ccccc2[nH]1)Nc1cccc(S(=O)(=O)N2CCOCC2)c1 | 3.04% (inactive) | –
13 | COc1ccc(OC2CCN(S(=O)(=O)c3ccc(OC)cc3)CC2)cc1 | 0.058% (inactive) | –
14 | Cc1ccc(N(C)C(=O)C2CCCN2S(=O)(=O)c2ccc3c(c2)n(C)c(=O)c(=O)n3C)cc1 (centres undefined) | 4.43% (inactive) | –
15 | CN1CCN(CCCNC(=O)c2cc3c(-c4ccc(Cl)cc4)nn(C)c3s2)CC1 | -6.74% (inactive) | –
16 | COc1cccc(NC(=O)N(CCN(C)C)C(C)c2cccnc2)c1 (centres undefined) | 5.51% (inactive) | –
17 | COc1ccc(-c2cc(C(=O)N(C)CCc3ccc(OC)c(OC)c3)c3ccccc3n2)cc1 | -3.19% (inactive) | –
18 | Cc1ccc(N=Nc2c(O)[nH]c3ccc(F)cc23)cc1 | 64.6% (inactive) | –
19 | Cc1cccnc1NC1(C(F)(F)F)N=C2SCCN2C1=O (centres undefined) | 4.57% (inactive) | –
20 | O=C(/C=C\c1ccccc1)Oc1cccc2cccnc12 | -4.77% (inactive) | –

Row | SMILES | activity change, negative = DNA displacement | AC50
21 | CCCC1(C2CCCC2)NC(=O)NC1=O (centres undefined) | 4.46% (inactive) | –
22 | O=C(CC1CCCC1)N1CCN(S(=O)(=O)c2ccccc2)CC1 | 3.19% (inactive) | –
23 | Cc1ccc(S(=O)(=O)/N=C2/C=C(Sc3ncn[nH]3)C(=O)c3ccccc32)cc1 | -0.37% (inactive) | –
24 | COc1cccc2c1C(=O)c1c(O)c3c(c(O)c1C2=O)CC(O)(C(C)=NNC(=O)c1ccc(Cl)c(Cl)c1)CC3OC1CC(N)C(O)C(C)O1 (centres undefined) | – | 2.05 µM (active)
25 | Cc1nc(Cl)c2c(n1)NC1=C(O2)C(=O)CCC1 | – | 11.1 µM (active)
26 | CC(=O)O[C@@H]1[C@@H](OC(C)=O)[C@H](n2ccc3cc([N+](=O)[O-])ccc32)OC[C@@H]1OC(C)=O | 5.05% (inactive) | –
27 | CCOC(=O)C1(Cc2cccc(F)c2)CCN(Cc2c(C)nn(CC)c2C)CC1 | -0.455% (inactive) | –
28 | CN(c1ccc(OCC(=O)OCC(=O)c2c(N)n(C)c(=O)n(C)c2=O)cc1)S(=O)(=O)c1ccc2ccccc2c1 | 7.45% (inactive) | –
29 | O=[N+]([O-])c1cccc(CSc2nc3ccccc3[nH]2)c1 | -1.64% (inactive) | –
30 | CC(C)=C1C2C=CC1C(C(=O)Nc1cc(C)ccc1C)C2C(=O)O (centres undefined) | 1.34% (inactive) | –
31 | COc1ccc(-c2csc(NC(=O)CSc3nc(C)nc4sc(C(=O)O)c(C)c34)n2)cc1 | 23.2% (inactive) | –
32 | COc1ccc2nc3ccccc3[n+]([O-])c2c1 | – | 26 µM (active)
33 | Nc1c(C(=O)Nc2ccccc2F)sc2nc(Cc3ccccc3)cc(C(F)(F)F)c12 | – | 20.2 µM (active)
34 | O=C(O)COc1ccc2c(c1)O/C(=C\c1ccco1)C2=O | 3.11% (inactive) | –
35 | CC[C@H](C)[C@H](NC(N)=O)C(=O)Nc1ccc(NC(C)=O)cc1 | 6% (inactive) | –
36 | O=C(NCc1cccnc1)C(=O)C1C(=O)Nc2ccccc21 (centres undefined) | 2.18% (inactive) | –
37 | CC(Sc1nc2ccccc2s1)C(=O)Nc1nnc(C(C)C)s1 (centres undefined) | -3.03% (inactive) | –
38 | Cc1cc(-c2nnc(SCC(=O)Nc3ccccc3)n2C)no1 | 4.5% (inactive) | –
39 | CC(C)c1ccc(CNc2ccc([N+](=O)[O-])cn2)cc1 | 0.311% (inactive) | –
